Experimental findings from PMC7862700, “An all-to-all approach to the identification of sequence-specific readers for epigenetic DNA modifications on cytosine” are described below.

Assay in all cases: DAPPL (digital affinity profiling via proximity ligation, sequencing); 10 mM Tris-HCl pH 7.5, 50 mM NaCl, 1 mM DTT, 4% glycerol, room temperature, 30 min; GST-TFs on glutathione beads, 16-mer random dsDNA library, 0.1% formaldehyde crosslink after washing; high values mean tight binding
The target of experiment [1] is T1, FEV (Homo sapiens, UniProt Q99581 1-238).
T1 sequence: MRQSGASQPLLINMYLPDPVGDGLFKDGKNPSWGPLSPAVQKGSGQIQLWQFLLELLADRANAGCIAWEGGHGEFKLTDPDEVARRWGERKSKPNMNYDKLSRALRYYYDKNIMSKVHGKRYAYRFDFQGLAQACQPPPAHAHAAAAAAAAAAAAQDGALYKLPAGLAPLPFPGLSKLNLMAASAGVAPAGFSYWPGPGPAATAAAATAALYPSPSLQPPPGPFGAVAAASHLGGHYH
The conditions noted are these: protein: recombinant; tags: N-terminal GST; dsDNA, one strand shown. In a few lines:
(§1)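 In yeast, human transcription factors were expressed with a GST fusion, then pulled down on glutathione beads and given DNA barcodes. Pooled with a tag-only sample, they were exposed to 200 nmole of a 16-mer random double-stranded DNA library (Tris/NaCl/DTT/glycerol buffer, room temperature, 30 min), washed, crosslinked with 0.1% formaldehyde, proximity-ligated using BsaI/T4 ligase for 1 h at 37 °C, PCR-amplified and read on an Illumina NextSeq500. Each hexamer's frequency of reads for a factor, divided by the matching frequency for the tag-only sample, gives the binding signal.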

The target of experiment [2] is ETV5 (Homo sapiens, UniProt P41161 1-510). The conditions noted are these: protein: recombinant; tags: N-terminal GST; dsDNA, one strand shown. Put shortly:
as §1

Experiment [3] concerns the target HSF1 (Homo sapiens, UniProt Q00613 1-529). The conditions noted are these: protein: recombinant; tags: N-terminal GST; chain copies: 3; dsDNA, one strand shown. Put shortly:
as §1

Experiment [4] deals with T2, SPIC (Homo sapiens, UniProt Q8N5J4 1-248).
T2 sequence: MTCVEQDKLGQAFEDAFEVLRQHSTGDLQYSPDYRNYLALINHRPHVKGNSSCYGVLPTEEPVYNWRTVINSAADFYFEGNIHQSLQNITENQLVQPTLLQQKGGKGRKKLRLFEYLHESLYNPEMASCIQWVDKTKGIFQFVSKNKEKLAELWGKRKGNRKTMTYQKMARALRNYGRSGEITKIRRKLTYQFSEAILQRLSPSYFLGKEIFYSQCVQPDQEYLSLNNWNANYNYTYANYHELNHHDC
Conditions: protein: recombinant; tags: N-terminal GST; dsDNA, one strand shown. In a few lines:
as §1

The target in experiment [5] is ELF4 (Homo sapiens, UniProt Q99607 1-663). Conditions: protein: recombinant; tags: N-terminal GST; dsDNA, one strand shown. In a few lines: as §1
The target in experiment [6] is T3, ELK4 (Homo sapiens, UniProt P28324-2 1-405).
T3 sequence: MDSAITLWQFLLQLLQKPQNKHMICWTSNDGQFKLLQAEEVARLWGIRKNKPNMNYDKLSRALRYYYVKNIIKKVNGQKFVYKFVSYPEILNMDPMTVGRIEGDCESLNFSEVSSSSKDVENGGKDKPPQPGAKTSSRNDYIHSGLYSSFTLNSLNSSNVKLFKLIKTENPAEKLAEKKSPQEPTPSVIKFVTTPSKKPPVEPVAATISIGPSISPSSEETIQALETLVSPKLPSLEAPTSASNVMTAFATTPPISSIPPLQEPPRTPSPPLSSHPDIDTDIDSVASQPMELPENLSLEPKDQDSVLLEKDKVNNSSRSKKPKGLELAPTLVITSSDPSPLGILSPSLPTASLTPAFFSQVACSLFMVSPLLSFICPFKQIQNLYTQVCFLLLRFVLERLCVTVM
Conditions: protein: recombinant; tags: N-terminal GST; dsDNA, one strand shown. In a few lines:
as §1

Experiment [7] addresses T4, ETV2 (Homo sapiens, UniProt O00321 1-342).
T4 sequence: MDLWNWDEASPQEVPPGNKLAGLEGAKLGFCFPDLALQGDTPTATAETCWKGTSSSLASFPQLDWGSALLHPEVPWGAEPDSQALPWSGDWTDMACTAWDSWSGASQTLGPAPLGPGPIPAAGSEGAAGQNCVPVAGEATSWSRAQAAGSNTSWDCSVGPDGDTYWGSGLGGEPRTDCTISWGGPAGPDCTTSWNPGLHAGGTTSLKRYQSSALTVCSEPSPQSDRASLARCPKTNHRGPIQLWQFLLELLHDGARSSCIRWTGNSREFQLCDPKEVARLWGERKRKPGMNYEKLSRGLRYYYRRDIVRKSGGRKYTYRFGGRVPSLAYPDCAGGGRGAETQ
The conditions noted are these: protein: recombinant; tags: N-terminal GST; dsDNA, one strand shown. In a few lines:
as §1

In experiment [8] the target is T5, ELF3 (Homo sapiens, UniProt P78545 1-371).
T5 sequence: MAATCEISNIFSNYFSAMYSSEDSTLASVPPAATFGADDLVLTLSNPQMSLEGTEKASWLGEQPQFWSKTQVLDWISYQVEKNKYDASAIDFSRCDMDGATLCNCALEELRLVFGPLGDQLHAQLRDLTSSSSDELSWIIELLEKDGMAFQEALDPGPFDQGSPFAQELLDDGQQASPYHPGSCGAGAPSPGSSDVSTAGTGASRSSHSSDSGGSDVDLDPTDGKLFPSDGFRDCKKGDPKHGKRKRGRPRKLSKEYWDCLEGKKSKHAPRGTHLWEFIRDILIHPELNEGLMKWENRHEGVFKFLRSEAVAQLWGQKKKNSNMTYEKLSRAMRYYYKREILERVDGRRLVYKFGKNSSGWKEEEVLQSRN
Conditions: protein: recombinant; tags: N-terminal GST; dsDNA, one strand shown. In a few lines: as §1

The target of experiment [9] is CRX (Homo sapiens, UniProt O43186 1-299). Conditions: protein: recombinant; tags: N-terminal GST; dsDNA, one strand shown. Put shortly:
as §1

The target in experiment [10] is ETV1 (Homo sapiens, UniProt P50549 1-477). Conditions: protein: recombinant; tags: N-terminal GST; dsDNA, one strand shown. In a few lines: as §1
Experiment [11] addresses T6, ERF (Homo sapiens, UniProt P50548 1-548).
T6 sequence: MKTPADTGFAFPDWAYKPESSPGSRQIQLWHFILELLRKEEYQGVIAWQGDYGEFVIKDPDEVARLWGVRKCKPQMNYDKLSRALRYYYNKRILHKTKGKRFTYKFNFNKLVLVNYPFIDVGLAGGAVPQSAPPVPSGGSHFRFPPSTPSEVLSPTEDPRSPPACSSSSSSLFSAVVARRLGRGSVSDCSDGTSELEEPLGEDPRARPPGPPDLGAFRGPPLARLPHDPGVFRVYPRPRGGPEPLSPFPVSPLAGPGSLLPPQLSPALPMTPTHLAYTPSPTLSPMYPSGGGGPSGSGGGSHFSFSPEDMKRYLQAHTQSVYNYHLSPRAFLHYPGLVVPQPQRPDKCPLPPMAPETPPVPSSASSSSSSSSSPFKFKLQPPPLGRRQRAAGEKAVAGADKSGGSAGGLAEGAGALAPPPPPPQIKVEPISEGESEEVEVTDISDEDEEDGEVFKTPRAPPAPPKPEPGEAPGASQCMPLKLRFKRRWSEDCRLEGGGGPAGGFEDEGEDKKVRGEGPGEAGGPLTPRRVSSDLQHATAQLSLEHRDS
The conditions noted are these: protein: recombinant; tags: N-terminal GST; dsDNA, one strand shown. Put shortly: as §1

For experiment [12], the target named is T7, ETV3L (Homo sapiens, UniProt Q6ZN32 1-361).
T7 sequence: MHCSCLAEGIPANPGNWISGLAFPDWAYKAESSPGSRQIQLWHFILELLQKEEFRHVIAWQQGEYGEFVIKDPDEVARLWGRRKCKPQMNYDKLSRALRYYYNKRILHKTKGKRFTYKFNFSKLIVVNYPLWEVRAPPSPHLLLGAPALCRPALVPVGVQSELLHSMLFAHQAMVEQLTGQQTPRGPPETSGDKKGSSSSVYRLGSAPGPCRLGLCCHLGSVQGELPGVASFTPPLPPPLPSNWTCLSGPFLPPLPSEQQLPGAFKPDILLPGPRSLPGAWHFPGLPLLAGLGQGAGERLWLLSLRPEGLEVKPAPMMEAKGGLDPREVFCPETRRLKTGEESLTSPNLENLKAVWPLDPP
Conditions: protein: recombinant; tags: N-terminal GST; dsDNA, one strand shown. Put shortly:
as §1

Experiment [13] deals with T8, ETS2 (Homo sapiens, UniProt P15036 1-469).
T8 sequence: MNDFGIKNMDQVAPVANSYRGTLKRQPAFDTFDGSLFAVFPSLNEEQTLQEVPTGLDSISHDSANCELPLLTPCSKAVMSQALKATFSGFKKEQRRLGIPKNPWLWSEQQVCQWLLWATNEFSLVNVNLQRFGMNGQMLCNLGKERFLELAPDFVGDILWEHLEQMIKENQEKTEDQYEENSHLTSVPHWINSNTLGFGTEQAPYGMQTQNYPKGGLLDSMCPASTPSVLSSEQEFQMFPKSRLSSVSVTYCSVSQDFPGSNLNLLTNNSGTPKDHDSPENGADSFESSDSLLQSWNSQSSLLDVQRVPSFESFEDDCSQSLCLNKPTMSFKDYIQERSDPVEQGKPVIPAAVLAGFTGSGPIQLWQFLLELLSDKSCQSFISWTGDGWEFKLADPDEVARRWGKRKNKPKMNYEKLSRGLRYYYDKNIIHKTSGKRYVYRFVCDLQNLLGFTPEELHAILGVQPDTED
The conditions noted are these: protein: recombinant; tags: N-terminal GST; dsDNA, one strand shown. In a few lines: as §1

The target in experiment [14] is T9, SPDEF (Homo sapiens, UniProt O95238 1-335).
T9 sequence: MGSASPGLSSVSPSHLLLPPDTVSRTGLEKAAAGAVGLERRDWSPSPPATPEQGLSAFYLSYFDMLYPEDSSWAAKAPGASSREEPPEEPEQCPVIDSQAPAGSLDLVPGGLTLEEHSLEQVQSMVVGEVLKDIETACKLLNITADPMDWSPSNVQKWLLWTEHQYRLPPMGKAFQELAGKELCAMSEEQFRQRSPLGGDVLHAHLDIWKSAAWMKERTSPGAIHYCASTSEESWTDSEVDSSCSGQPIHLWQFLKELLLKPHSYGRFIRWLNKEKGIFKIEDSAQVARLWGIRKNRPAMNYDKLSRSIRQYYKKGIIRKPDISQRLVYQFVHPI
Conditions: protein: recombinant; tags: N-terminal GST; dsDNA, one strand shown. In a few lines: as §1

Experiment [15] deals with T10, ETV7 (Homo sapiens, UniProt Q9Y603 1-341).
T10 sequence: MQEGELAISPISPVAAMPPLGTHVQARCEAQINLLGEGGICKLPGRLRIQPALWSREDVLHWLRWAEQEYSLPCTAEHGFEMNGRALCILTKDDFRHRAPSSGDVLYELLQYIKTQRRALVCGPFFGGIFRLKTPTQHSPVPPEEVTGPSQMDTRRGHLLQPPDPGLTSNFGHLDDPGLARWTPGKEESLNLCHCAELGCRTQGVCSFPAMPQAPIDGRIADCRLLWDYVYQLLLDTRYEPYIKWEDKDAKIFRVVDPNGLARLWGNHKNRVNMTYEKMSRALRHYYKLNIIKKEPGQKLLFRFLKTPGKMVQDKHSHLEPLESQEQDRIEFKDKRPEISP
The conditions noted are these: protein: recombinant; tags: N-terminal GST; dsDNA, one strand shown. Put shortly:
as §1

Experiment [16] has as its target T11, ELF5 (Homo sapiens, UniProt Q9UKW6-2 1-255).
T11 sequence: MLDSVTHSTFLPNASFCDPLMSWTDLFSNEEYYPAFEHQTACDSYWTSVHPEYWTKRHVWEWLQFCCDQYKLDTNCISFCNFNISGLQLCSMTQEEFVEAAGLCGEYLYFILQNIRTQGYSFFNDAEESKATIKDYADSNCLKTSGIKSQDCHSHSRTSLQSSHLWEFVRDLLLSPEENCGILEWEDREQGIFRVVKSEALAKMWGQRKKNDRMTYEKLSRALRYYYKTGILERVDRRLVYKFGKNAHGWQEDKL
The conditions noted are these: protein: recombinant; tags: N-terminal GST; dsDNA, one strand shown. Put shortly:
as §1

Experiment [17] addresses T12, ETV3 (Homo sapiens, UniProt P41162-2 1-143).
T12 sequence: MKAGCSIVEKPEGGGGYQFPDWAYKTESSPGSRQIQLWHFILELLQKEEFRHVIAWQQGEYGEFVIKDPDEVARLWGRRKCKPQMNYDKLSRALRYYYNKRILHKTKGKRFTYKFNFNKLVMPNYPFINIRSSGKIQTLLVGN
Conditions: protein: recombinant; tags: N-terminal GST; dsDNA, one strand shown. Put shortly:
as §1

The target in experiment [18] is ETV6 (Homo sapiens, UniProt P41212 1-452). Conditions: protein: recombinant; tags: N-terminal GST; dsDNA, one strand shown. Put shortly: as §1
Chain of ETV6 (P41212 whole entry): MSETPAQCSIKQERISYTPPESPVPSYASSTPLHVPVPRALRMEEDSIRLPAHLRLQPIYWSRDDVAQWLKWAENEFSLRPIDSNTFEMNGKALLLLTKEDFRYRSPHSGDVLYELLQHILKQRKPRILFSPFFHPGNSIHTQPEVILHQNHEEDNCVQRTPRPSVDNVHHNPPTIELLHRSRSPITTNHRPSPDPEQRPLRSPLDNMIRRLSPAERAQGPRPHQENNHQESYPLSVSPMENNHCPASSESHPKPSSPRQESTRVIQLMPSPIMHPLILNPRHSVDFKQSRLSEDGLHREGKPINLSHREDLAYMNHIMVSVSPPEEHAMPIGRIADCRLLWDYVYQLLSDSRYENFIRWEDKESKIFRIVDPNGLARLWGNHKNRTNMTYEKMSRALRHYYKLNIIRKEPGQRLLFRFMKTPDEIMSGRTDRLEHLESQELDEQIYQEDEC

Chain of ELF4 (Q99607 whole entry): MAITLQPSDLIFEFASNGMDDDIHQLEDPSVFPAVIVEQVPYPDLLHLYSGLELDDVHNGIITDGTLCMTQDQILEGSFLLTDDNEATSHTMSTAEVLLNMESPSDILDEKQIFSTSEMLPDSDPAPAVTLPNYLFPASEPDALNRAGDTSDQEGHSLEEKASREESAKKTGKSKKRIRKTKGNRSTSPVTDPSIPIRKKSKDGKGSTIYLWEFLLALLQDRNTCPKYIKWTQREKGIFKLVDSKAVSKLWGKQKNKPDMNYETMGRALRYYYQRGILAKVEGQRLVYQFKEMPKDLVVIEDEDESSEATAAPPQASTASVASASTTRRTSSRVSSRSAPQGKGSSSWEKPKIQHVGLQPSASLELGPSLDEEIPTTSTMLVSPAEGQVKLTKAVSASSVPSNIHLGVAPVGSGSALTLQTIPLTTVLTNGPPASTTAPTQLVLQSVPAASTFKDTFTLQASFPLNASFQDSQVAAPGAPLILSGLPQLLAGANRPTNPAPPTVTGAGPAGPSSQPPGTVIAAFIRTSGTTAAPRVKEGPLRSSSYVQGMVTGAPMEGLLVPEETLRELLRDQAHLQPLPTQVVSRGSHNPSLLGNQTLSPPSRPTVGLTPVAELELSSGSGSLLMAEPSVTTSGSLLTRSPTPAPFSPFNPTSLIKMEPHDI
Chain of ETV5 (P41161 whole entry): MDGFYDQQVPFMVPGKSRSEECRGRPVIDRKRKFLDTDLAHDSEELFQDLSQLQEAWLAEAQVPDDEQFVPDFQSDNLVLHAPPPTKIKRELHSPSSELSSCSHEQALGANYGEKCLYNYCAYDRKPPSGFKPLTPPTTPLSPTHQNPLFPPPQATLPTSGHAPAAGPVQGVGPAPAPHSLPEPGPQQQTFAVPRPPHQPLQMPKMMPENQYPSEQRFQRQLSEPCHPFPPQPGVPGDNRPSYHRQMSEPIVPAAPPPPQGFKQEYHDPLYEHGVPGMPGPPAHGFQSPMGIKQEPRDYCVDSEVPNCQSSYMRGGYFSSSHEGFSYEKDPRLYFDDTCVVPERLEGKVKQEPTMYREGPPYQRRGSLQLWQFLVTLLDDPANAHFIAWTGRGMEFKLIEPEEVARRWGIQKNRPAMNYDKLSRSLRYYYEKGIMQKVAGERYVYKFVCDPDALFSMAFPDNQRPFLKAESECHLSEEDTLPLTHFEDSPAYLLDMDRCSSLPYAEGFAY
Chain of HSF1 (Q00613 whole entry): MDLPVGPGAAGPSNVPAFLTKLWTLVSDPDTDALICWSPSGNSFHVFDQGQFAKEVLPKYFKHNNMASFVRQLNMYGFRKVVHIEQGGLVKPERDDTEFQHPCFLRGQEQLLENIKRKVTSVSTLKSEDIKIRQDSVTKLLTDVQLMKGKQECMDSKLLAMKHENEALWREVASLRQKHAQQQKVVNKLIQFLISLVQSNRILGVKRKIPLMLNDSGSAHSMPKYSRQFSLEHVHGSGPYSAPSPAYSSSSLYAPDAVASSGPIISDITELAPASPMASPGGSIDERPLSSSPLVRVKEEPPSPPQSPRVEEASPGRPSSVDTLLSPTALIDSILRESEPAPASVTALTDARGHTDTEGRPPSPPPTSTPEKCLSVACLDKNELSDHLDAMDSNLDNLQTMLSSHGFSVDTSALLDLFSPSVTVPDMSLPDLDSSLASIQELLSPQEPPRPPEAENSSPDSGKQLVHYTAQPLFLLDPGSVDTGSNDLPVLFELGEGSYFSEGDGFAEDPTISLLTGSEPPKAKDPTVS
Chain of ETV1 (P50549 whole entry): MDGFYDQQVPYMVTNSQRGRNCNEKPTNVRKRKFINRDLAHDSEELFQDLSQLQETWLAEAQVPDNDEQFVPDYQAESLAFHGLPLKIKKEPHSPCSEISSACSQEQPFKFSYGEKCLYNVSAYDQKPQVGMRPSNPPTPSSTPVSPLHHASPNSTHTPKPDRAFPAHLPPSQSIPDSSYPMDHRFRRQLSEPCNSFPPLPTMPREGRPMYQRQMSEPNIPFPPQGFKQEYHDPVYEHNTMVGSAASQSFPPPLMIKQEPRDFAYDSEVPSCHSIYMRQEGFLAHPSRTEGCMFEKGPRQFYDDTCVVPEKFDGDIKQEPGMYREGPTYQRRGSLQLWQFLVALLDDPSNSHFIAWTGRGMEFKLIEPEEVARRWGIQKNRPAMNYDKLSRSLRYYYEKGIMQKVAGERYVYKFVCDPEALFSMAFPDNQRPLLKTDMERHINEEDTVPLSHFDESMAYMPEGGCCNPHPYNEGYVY
Chain of CRX (O43186 whole entry): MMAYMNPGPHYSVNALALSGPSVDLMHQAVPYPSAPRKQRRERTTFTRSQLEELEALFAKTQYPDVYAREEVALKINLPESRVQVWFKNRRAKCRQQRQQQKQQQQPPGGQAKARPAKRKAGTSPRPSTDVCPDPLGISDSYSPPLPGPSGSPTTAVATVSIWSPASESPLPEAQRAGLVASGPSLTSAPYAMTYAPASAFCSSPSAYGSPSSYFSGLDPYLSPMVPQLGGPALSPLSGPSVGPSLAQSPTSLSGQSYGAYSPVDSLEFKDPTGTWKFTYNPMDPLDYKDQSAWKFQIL

In the case of ATCGAA, the binding signal is 1.08 fold enrichment (6-mer frequency, TF over GST control) in experiment [1]; 1.16 fold enrichment (6-mer frequency, TF over GST control) in experiment [2]; 1.87 fold enrichment (6-mer frequency, TF over GST control) in [3]; 1.11 fold enrichment (6-mer frequency, TF over GST control) in [4]; 1.14 fold enrichment (6-mer frequency, TF over GST control) in experiment [5]; 1.14 fold enrichment (6-mer frequency, TF over GST control) in experiment [6]. The binding signal in experiment [7] was 1.07 fold enrichment (6-mer frequency, TF over GST control); in experiment [8], 1.07 fold enrichment (6-mer frequency, TF over GST control); in [9] it was 1.31 fold enrichment (6-mer frequency, TF over GST control); in [10], 1.13 fold enrichment (6-mer frequency, TF over GST control); in [11] it was 1.18 fold enrichment (6-mer frequency, TF over GST control); in [12], 1.16 fold enrichment (6-mer frequency, TF over GST control). Also, the binding signal in experiment [13] is 1.2 fold enrichment (6-mer frequency, TF over GST control); in experiment [14], 1.09 fold enrichment (6-mer frequency, TF over GST control); in experiment [15] it was 1.25 fold enrichment (6-mer frequency, TF over GST control); in experiment [16] it was 1.05 fold enrichment (6-mer frequency, TF over GST control); in [17], 1.03 fold enrichment (6-mer frequency, TF over GST control); in experiment [18] it was 1.05 fold enrichment (6-mer frequency, TF over GST control).
